Most compounds without a hit are left out; they make up all but 4.8% or so of the library.
USP1 inh: Inhibitors of USP1/UAF1: Primary Screen; AID 743255, 2014; 390,000 compounds, 0.23% hits; Ubiquitin carboxyl-terminal hydrolase 1 (Homo sapiens), O94782; recombinant USP1/UAF1, Ub-Rhodamine cleavage fluorescence; Potency, µM (highest dose often 57.1 µM), usual class: inhibitors; further: nearly all actives have a fitted effect of over 60% in size
Target sequence (O94782 whole entry, looked up): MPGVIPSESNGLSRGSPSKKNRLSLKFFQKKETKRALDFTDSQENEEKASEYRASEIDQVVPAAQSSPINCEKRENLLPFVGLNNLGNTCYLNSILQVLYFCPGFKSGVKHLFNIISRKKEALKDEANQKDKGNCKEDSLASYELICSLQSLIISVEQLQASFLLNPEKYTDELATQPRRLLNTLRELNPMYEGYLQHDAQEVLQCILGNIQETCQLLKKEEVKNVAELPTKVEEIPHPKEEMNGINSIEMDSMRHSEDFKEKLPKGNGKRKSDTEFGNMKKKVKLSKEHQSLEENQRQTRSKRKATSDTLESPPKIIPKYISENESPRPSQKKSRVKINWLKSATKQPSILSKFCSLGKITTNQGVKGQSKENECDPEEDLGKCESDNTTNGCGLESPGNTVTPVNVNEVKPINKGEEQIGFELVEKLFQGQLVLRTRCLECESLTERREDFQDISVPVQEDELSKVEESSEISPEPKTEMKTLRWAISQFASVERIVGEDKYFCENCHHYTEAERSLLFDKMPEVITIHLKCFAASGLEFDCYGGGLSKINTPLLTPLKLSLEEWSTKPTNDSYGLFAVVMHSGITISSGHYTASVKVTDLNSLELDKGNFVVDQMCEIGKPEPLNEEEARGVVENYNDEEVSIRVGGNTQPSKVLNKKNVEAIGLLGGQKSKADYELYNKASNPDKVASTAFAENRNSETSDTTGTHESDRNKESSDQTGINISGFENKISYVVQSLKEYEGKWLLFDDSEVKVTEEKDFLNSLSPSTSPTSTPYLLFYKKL
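USP1/UAF1 complex (1 nM) preincubated 15 min at room temperature with compound, then Ub-Rho substrate (150 nM final) added. Kinetic fluorescence at 480/540 nm over 6 reads at 60 s intervals; 50 mM HEPES pH 7.8, 0.5 mM EDTA, 0.1 mg/ml BSA, 1 mM TCEP, 0.01% Tween-20.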
S2 tox: Viability Counterscreen for Primary qHTS for Inhibitors of ATXN expression; S2 cells (HEK-293 line with an ATXN2-luciferase reporter) viability, CellTiter-Fluor protease fluorescence, 24 h; Potency, µM (highest dose often 56.7 µM), hits mostly cytotoxic; 400,000 compounds, 0.49% hits; further: nearly all actives have a fitted effect of over 40% in size
IL-1B inflam inh: qHTS for Inhibitors of Inflammasome Signaling: IL-1-beta AlphaLISA Primary Screen; THP-1 LPS/ATP IL-1B secretion, AlphaLISA, 16 h; hits give low values; activity change, % at 57.5 µM; 360,000 compounds, 4.7% hits; AID 743279, 2014; in the data active means activity change below about -50%; inconclusive means mostly about -30% to -49%
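THP-1 cells pretreated 1 hr with compounds (up to 57.5 uM final), then stimulated with LPS (250 ng/mL final) plus ATP (1.25 mM final); secreted IL-1B measured by AlphaLISA after 16 hr, decreased signal indicating inhibition.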
ATXN2 expr inh: Primary qHTS for Inhibitors of ATXN expression. HEK-293 ATXN2-luciferase reporter, luminescence, 24 h. Potency, µM (highest dose often 57 µM), usual class: inhibitors. 360,000 compounds, 0.72% hits; further: nearly all actives have a fitted effect of over 55% in size
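qHTS (up to 57 uM final) was run with 24 h compound exposure of reporter cells at 37 °C. Each well was multiplexed: SteadyGlo luminescence measured ATXN2-luciferase expression after a fluorogenic Gly-Phe-AFC viability readout (25 uM final).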
USP2a block: qHTS Assay for Inhibitors of Ubiquitin-specific Protease USP2a Using CHOP2 as the Reporter. USP2 core, Ub-CHOP2 coupled fluorogenic reporter, 485/531. Potency, µM (top dose mostly 38.3 µM), most hits filed as inhibitors. 330,000 compounds, 0.01% hits. AID 463254, 2010
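Cell-free coupled assay: 10nM USP2 core preincubated 30min RT with compound in Tris-HCl pH 8.0/CaCl2/CHAPS buffer, then 25nM Ub-CHOP2 and 25nM reporter substrate; fluorescence (Ex 485/Em 531) read after 60min RT, normalized to NEM inhibition, concentration-response curves fitted.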
Hits are given with their value; n = inactive; u = inconclusive; x = no result shown. Unless noted, the call rests on the fitted dose curve; in most records, active means well fitted curve in the direction sought with a large enough effect; inconclusive means small, poorly fitted or top-dose-only effect, or another doubt; inactive means no such curve, though single readings can be large; an effect the other way counts as inactive or inconclusive.

SMILES	USP1 inh	S2 tox	IL-1B inflam inh	ATXN2 expr inh	USP2a block
Nc1c(C(=O)NCc2ccc3c(c2)OCO3)c2nc3ccccc3nc2n1CCCN1CCOCC1	u	n	-97.6	u	n
COc1cc(/C=C2/SC(=NCc3ccccc3)N(Cc3ccccc3)C2=O)ccc1O	n	n	n	n	n
O=C(/C=C\c1ccccc1[N+](=O)[O-])Nc1ccccc1	n	n	n	n	n
Cc1ccc(C(c2nnnn2Cc2cccs2)N2CCN(Cc3ccc4c(c3)OCO4)CC2)cc1 (centres undefined)	n	u	-64	n	n
Cc1ccccc1NC(=O)/C=C/c1cccc(C(F)(F)F)c1	n	n	-57	n	n
CO[C@H]1C=CO[C@@]2(C)Oc3c(C)c(O)c4c(O)c(c(C=NN5CCN(C)CC5)c(O)c4c3C2=O)NC(=O)C(C)=CC=C[C@H](C)[C@H](O)[C@@H](C)[C@@H](O)[C@@H](C)[C@H](OC(C)=O)[C@@H]1C	n	28µM	n	n	n
Oc1ccc(C[C@H]2CNC(=S)N2CC2CCCN2C[C@H](Cc2ccc(O)cc2)N2C[C@H](Cc3ccccc3)N(CC3CCCCC3)C2=S)cc1 (some centres undefined)	u	u	-72.0	u	x
CCSc1nc2ccccc2n1CC(N)=O	n	n	n	n	n
CN(C)c1ccc(-c2sc(Nc3ccccc3)n[n+]2-c2ccc(F)cc2)cc1	n	n	n	n	n
CCCN1CCc2c(sc(NC(=O)c3ccc(S(=O)(=O)N(C)c4ccccc4)cc3)c2C(N)=O)C1	u	u	n	n	n
CO[C@H]1C=CO[C@@]2(C)Oc3c(C)c(O)c4c(O)c(c(C=NN5CCN(C)CC5)c(O)c4c3C2=O)NC(=O)C(C)=CC=C[C@H](C)[C@H](O)[C@@H](C)[C@@H](O)[C@@H](C)[C@H](OC(C)=O)[C@H]1C	x	x	x	n	x
CC1(C(=O)Nc2ccc(Cl)c(Cl)c2)CCN1C(=O)Cc1ccc(-c2ccccc2)cc1 (centres undefined)	x	n	n	n	x
CC(C)NCC(O)(c1ccc(Cl)cc1)c1ccc(Cl)cc1	n	n	-84	n	n
Cc1ccc(OCCCN2CCC(C(O)(c3ccccc3)c3ccccc3)CC2)cc1	x	x	-51.7	u	x
CC(C)(C)c1ccc(C(=O)O/N=C(\N)c2ccccn2)cc1	n	n	-65	u	n
O=C(CN1CCCCC1)NC(=O)NC1CCCC1	n	n	n	n	n
COc1ccc(CC(N)c2csc(NC(=O)Nc3ccc(F)cc3)n2)cc1 (centres undefined)	x	n	-65	n	x
COc1ccccc1NC(=O)/C(C#N)=C/c1c(C)nn(-c2ccc(F)cc2)c1Cl	n	n	n	n	n
CCOC(=O)c1ccc(N=c2sc(C(=O)OC)cc(=O)n2Cc2ccco2)cc1	n	u	n	u	n
CC(=O)C[C@H](O)CC(=O)[C@@H]1OC(=O)CCCCCCc2ccccc21	n	n	n	n	n
CCOc1ccc(S(=O)(=O)c2c(C(=O)c3ccc(C)cc3)cnc3cc4c(cc23)OCCO4)cc1	n	n	u	n	n
FC(F)Oc1ccc(-c2csc(NNC3=NCCCCC3)n2)cc1	n	u	-93	u	n
Cc1cccc(-c2nc(NCCCN(C)C)c3ccccc3n2)c1	n	n	-86	n	n
CN1CCN(c2ccc(NC(=O)c3ccc(-c4ccc(Br)cc4)o3)cc2)CC1	n	u	-92	u	n
Cc1cc(NC(=O)c2ccc(Br)o2)ccc1NC(=O)c1ccco1	n	n	x	n	n
SMILES	USP1 inh	S2 tox	IL-1B inflam inh	ATXN2 expr inh	USP2a block
c1ccc(CNc2c(-c3cccc(SC4CCCCC4)c3)nc3ccccn23)cc1	n	u	n	n	n
Cc1ccccc1N1C(=O)C(Oc2ccc(Cl)cc2)C1CNCCCOC(C)C (centres undefined)	n	n	-91	n	n
Cc1cn2c(=O)cc(COc3cccc(NC(=O)c4ccccc4C)c3)nc2s1	n	n	x	n	x
CCN(CC)CCn1c(=N)n(CCOc2ccccc2Cl)c2ccccc21	n	x	x	x	x
CCCCn1nnnc1C(c1cc2ccccc2o1)N1CCN(c2ccncc2)CC1 (centres undefined)	x	u	-61	n	x
O=C(Nc1ccc(N2CCN(C(=O)c3ccccc3)CC2)c(Cl)c1)c1ccc(Br)o1	n	u	-101	u	n
Cc1cc(C)c(C(=O)/C=C/c2cccc3ccccc23)c(=O)[nH]1	n	u	-85	u	n
CC(Oc1ccccc1)C(=O)Nc1nc(-c2ccccn2)cs1 (centres undefined)	n	u	-103.1	u	n
Cc1cccc(-n2c(CCc3ccccc3)nnc2SCC(=O)c2ccccc2)c1	n	u	-86	u	n
CC1CCc2nc(NC(=O)c3ccco3)sc2C1 (centres undefined)	n	n	n	11.2µM	n
O=C1CC(N2CCN(c3ccccc3)CC2)C(=O)N1c1ccc(Cl)cc1 (centres undefined)	n	u	n	x	n
Cc1cc(F)cc(-c2cc(C(=O)NCc3ccco3)[nH]n2)c1	x	n	u	n	x
COCCNC(=O)c1c(N)n(-c2ccccc2)c2nc3ccccc3nc12	u	x	u	n	n
C[n+]1cccc(O)c1SCc1ccccc1	n	14.1µM	n	u	n
O=C(c1ccccc1)C1C(c2ccccc2)C1[N+](=O)[O-] (centres undefined)	n	u	-56	n	n
Cn1c2ccccc2c2cc(/C=N/NC(=O)c3cc(O)cc(O)c3)ccc21	n	n	-86	n	n
c1ccc(CCCNCCCn2cnc3c(OCc4ccccc4)ncnc32)cc1	n	25µM	-86	u	x
NC(COCc1ccccc1)c1csc(NC(=O)Nc2cccc(Cl)c2)n1 (centres undefined)	x	x	-56	u	x
O=C1c2cccc3cccc(c23)C(=O)N1CC1CCN(CC(O)COc2ccc3ccccc3c2)CC1 (centres undefined)	n	n	-95.0	u	n
CCCCOC(=O)CCCCCCCCC(=O)OCCCC	x	n	x	n	x
Cc1ccc(C)c(OCC(O)CN2CCC(Cc3ccccc3)CC2)c1 (centres undefined)	n	x	-60.0	x	n
CC(=O)NC(c1ccccc1)c1c(O)ccc2ccccc12 (centres undefined)	n	u	n	n	n
Cc1c(C(=O)NC2CCN(Cc3ccccc3)C2)oc2c(Cl)cccc12 (centres undefined)	n	n	-88	n	n

Compound activity from PubChem BioAssay.
